From PubChem BioAssay AID904 (National Center for Advancing Translational Sciences (NCATS), 2007)
Out of some 55,000 compounds screened, about 530 (0.96%) were called active. A call without a number means that no potency is given here. Inconclusive results (about 7%) are left out. The full list was thinned out, with actives kept by preference. Unmarked numbers belong to inactive results. The call rests on the fitted dose curve; in most records, active means well fitted cell-killing curve with a large enough effect; inconclusive means small, poorly fitted or top-dose-only effect; inactive means no such curve, though single readings can be large or run the other way.

test: qHTS Screen for Compounds that Selectively Target Cancer Cells with p53 Mutations: Cytotoxicity of p53 Null Cells at the Nonpermissive Temperature; settings: H1299 p53-null (neo) cells, 39C, ATPlite viability, 24 h; series mostly up to 46.1 µM; further: nearly all actives have a fitted effect of over 50% in size
From the text: NIH Chemical Genomics Center [NCGC] NIH Molecular Libraries Screening Centers Network [MLSCN] MLSCN Grant: 1 X01 MH079844-01 Assay Submitter (PI): Dr. SUN, YI, University of Michigan NCGC Assay Overview: Synthetic Lethal Screen for Compounds to Kill Cancer Cells with p53 Mutation. Tumor suppressor gene p53 serves as a major cellular barrier against tumorigenesis. […] The goal of this screening is to identify small molecule probes that selectively kill cancer cells with mutations in p53. This screening was carried out using two lines of H1299 lung cancer cells. The H1299-p53 A138V line express a temperature sensitive p53 mutant (p53ts) in which the mutant p53 protein (A138V) is in the mutant confirmation when grown at 39C (the nonpermissive temperature) and in the wild type conformation when grown at 32C (the permissive temperature). A H1299-neo line (p53 null) grown at both 39C and 32C were used as counter-screens to filter out false positive associated with temperature shifting. The small molecular compounds that selectively target mutant p53-containing cancer cells were selected as candidate probes for further study. A cytotoxicity assay based on the measurement of ATP contents in cells was used in this screen. Concentration-responses of all the compounds in the library collection were determined in qHTS using the cell lines and temperature conditions as above.
NCGC Assay Protocol Summary: Both the H1299-p53A138V and H1299-neo cell lines were provided by Dr.Yi Sun, a PI at the University Michigan. The cells were maintained and cultured at 37C. The resuspended frozen cells were used to plate the cells in the 1536-well assay plates at a density of 600 cells per well in 5 ul medium. The assay plates with the cells were incubated at 37C for 16 to 30 hours before the experiments. The library compounds in DMSO solution were added to the cells in assay plates and incubated 24 hours at 39C (for mutant p53 conformation) or 32C (for normal p53 conformation as control). An ATP_lite assay kit (PerkinElmer) was used to determine the cell viability. Tomaxifen (100uM) was used as the positive control for cell killing. Data were normalized to the controls for basal activity (DMSO only) and 100% killing (100uM tamoxifen). AC50 values were determined from concentration-response data modeled with the standard Hill equation. P53 assay protocol: 1. Reagent; 5 uL H1299-p53A138V or H1299-neo cell cells/well 2. Time; overnight; 37C incubation 3. Compounds; 23 nL; 5.9 nM to 46 uM 4. Controls; 23 nL; Tamoxifen 100 uM 5. Time; 24 hr; 39C incubation 6. Reagent; 3 uL; ATP_Lite reagent 7. Time; 20 min; Room Temperature 8. Detection; Luminescence; Viewlux plate reader Keywords: p53, synthetic lethal, cancer, cell viability, cytotoxicity, H1299 cell line, luminescence, MLSMR, MLSCN, NIH Roadmap, qHTS, NCGC
Potency means the concentration at half of the fitted maximal effect.

SMILES	Potency	activity, negative = cell killing
COc1ccc(OC)c(-c2nc(C(N)=O)c3c(n2)n(-c2ccc4c(c2)OCO4)c(=O)n3C)c1	inactive	–
CCN(C(=O)Cn1c(=O)nc(-c2ccccc2)c2cc(Cl)ccc21)c1cccc(C)c1	12.6 µM (active)	–
Cc1ccc(CNC(=O)CCc2c(C)nc3c(c(C)nn3-c3ccccc3)c2C)cc1	inactive	–
CCOc1ccc(NC(=O)CN2CCN(CC(=O)Nc3ccc(OC)cc3)CC2)cc1	inactive	–
COc1cc(Nc2nc(-c3ccc(OC)c(OC)c3)nc3ccccc23)cc(OC)c1	14.1 µM (active)	–
O=C(CN1C(=O)CCn2nc(-c3ccccc3)cc21)NCc1ccccc1	inactive	–
Cc1noc(COc2ccccc2OCc2onc(C)c2Cl)c1Cl	inactive	–
COc1cc(C(=O)NCCc2csc3nc(-c4ccccc4C)nn23)cc(OC)c1OC	inactive	–
Cc1ccccc1-c1nc2scc(CCNC(=O)C(=O)Nc3ccc(F)cc3F)n2n1	inactive	–
COc1ccc(OCCn2cc(C(=O)C3CCCCC3)c3ccccc32)cc1	inactive	–
Cc1cccc(NC(=O)CSc2ncc(-c3ccccc3)[nH]2)c1C	inactive	–
CCc1ccc(CNC(=O)c2cc3cc4ccc(OC)cc4nc3o2)cc1	inactive	–
O=C(COC(=O)c1cc2c(s1)CCCC2)NCc1ccccc1Cl	inactive	–
O=c1n(Cc2cccc(C(F)(F)F)c2)c2ccccc2c2nc(-c3ccccc3)nn12	inactive	–
CC(C)NC(=S)N1CCN(C(c2ccccc2)c2ccccc2)CC1	–	2.42% [at 1.84 µM]
COc1cccc(N2CCN(S(=O)(=O)c3cc(Br)cc4c3N(C(=O)C3CC3)CC4)CC2)c1	inactive	–
Cc1ccc(-c2cc(N)on2)cc1	–	9.86% [at 1.84 µM]
CCc1nnc(SCc2nc(-c3cccc(C)c3)oc2C)c2cc3sc(C)cc3n12	inactive	–
COc1ccc(CNC(=O)c2ccc3c(O)c(S(=O)(=O)c4ccccc4)c(=O)[nH]c3c2)cc1	inactive	–
CCN1CCN(C(=O)C2(NC(=O)Nc3cccc(F)c3)CCCCC2)CC1	inactive	–
CC(C)(C)NC(=O)CSc1nc(-c2ccc(F)cc2)cc(C(F)(F)F)n1	inactive	–
O=C(NCc1ccccc1)c1cccc(NC(=O)N2CCSc3ncccc32)c1	inactive	–
Cc1ccc(CCNC(=O)c2ccc(CS(=O)(=O)Cc3cccc(C)c3)o2)cc1	inactive	–
Cc1ccc(-c2nnc(Nc3ccc(OCC(N)=O)cc3)c3ccccc23)cc1S(=O)(=O)NCC1CCCO1 (stereo not drawn)	12.6 µM (active)	–

SMILES	Potency	activity, negative = cell killing
Oc1c(C(c2ccc(F)cc2)N2CCN(Cc3ccccc3)CC2)sc2nc(-c3ccco3)nn12 (stereo not drawn)	inactive	–
Cc1nn(-c2ccccc2)c(Cl)c1/C=C/C(=O)c1ccc(O)cc1	inactive	–
Cc1ccc(S(=O)(=O)N2CCN(CC(=O)N/N=C/c3cc([N+](=O)[O-])ccc3Cl)CC2)cc1	inactive	–
Cc1nc2sc(C)c(C)n2c(=O)c1S(=O)(=O)NCCc1ccc(Cl)cc1	inactive	–
CCc1ccccc1NC(=O)Cn1c(=O)n(-c2cccc(C)c2)c(=O)c2c1c1cc(OC)ccc1n2C	inactive	–
COc1ccc(-c2cc(C(=O)Nc3sc4c(c3C(N)=O)CCCC4)no2)cc1	inactive	–
CCOC(=O)/C(C#N)=C/c1ccc(N2CCN(Cc3ccccc3)CC2)cc1	–	2.74% [at 1.84 µM]
Cc1ccc(Nc2c(-c3ccc(C)cc3)nc3cnccn23)cc1	inactive	–
O=C(Nc1ccc2c(c1)OCO2)c1cc(-c2cccc(Cl)c2)on1	inactive	–
COc1cccc2c1cc1c(=O)n(CC(=O)N3CCN(c4cccc(Cl)c4)CC3)nc(C)n12	inactive	–
Cc1ccc(Nc2nnc(-c3ccc(C)c(S(=O)(=O)N4CCCCC4)c3)c3ccccc23)cc1	inactive	–
COc1ccc(C2(CNC(=O)C(c3ccccc3)c3ccccc3)CCOCC2)cc1OC	inactive	–
Cc1cc(C)cc(NC(=O)CSc2nc(=O)n(CCN3CCOCC3)c3c2CCC3)c1	inactive	–
CCCCN1CC(c2nc3ccccc3n2CCCCOc2ccc(C)cc2C)CC1=O (stereo not drawn)	inactive	–
CCOc1ccc(C(=O)/C=C/c2cn(CC(O)CN3CCCCCC3)c3ccccc23)cc1 (stereo not drawn)	12.6 µM (active)	–
O=C(NC1CCCCC1)c1ccc(Cn2c(SCc3ccccc3)nc3cccnc32)cc1	inactive	–
COc1ccc(OCCCn2c(C3CC(=O)N(c4ccc(F)cc4)C3)nc3ccccc32)cc1 (stereo not drawn)	inactive	–
Cc1ccccc1-n1c(C)cc(/C=C2\NC(=O)NC2=O)c1C	8.91 µM (active)	–
Clc1ccc(-n2nnnc2-c2cnc(-c3ccccn3)nc2-c2cccs2)cc1	inactive	–
CCOC(=O)c1ccc(NC(=O)Cn2c(=O)cc(C)c3c(C)nn(-c4cccc(F)c4)c32)cc1	inactive	–
CCC(C(=O)Nc1cccc(-c2nc3cccnc3s2)c1C)c1ccccc1 (stereo not drawn)	inactive	–
CCOc1ccc(N(Cc2ccccc2)C(=O)c2nc(S(C)(=O)=O)ncc2Cl)cc1	10 µM (active)	–
Cc1ccc(Nc2c(-c3ccc(C)s3)nc3ccccn23)cc1	inactive	–
Cc1cccc(NC(=S)Nc2ccc3cn[nH]c3c2)c1	inactive	–

SMILES	Potency	activity, negative = cell killing
Cc1ccc(Cl)cc1N1CCN(C(=O)CN2C(=O)COc3ccc(S(=O)(=O)N4CCOCC4)cc32)CC1	inactive	–
Cc1cc(C)c(/C=C/c2onc(C)c2S(=O)(=O)N2CCC(C(=O)Nc3ccc(Cl)cc3C)CC2)c(C)c1	inactive	–
Nc1nnc(SCC(=O)Nc2ccc3nc(SCC(=O)Nc4ccccc4)sc3c2)s1	inactive	–
Cc1ccccc1CNC(=O)CSc1nnc(C)c2c(C)n(-c3ccccc3)nc12	inactive	–
CCOC(=O)c1nc(Nc2ccc(C(=O)OC)cc2)c2ccccc2n1	inactive	–
c1ccc(-c2noc(-c3cccs3)n2)nc1	14.1 µM (active)	–
CC(NC(=S)Nc1ccccc1)C1COc2ccccc2O1 (stereo not drawn)	inactive	–
CCOc1ccc(N(Cc2ccccc2)C(=O)c2nc(SCC)ncc2Cl)cc1	inactive	–
Cc1cc2n(n1)C(c1cc(C(C)(C)C)c(O)cc1O)Nc1ccccc1-2 (stereo not drawn)	inactive	–
CC(C)(C)c1ccc(C(=O)NCc2nnc(SCC(=O)N3CCCc4ccccc43)n2-c2ccccc2)cc1	inactive	–
COc1ccc2c(c1)c(N1CCCC1=O)c(C(=O)Nc1ccccc1C(F)(F)F)n2C	inactive	–
Cc1cc(C)cc(C(=O)N2CCN=C2SCc2ccc([N+](=O)[O-])cc2)c1	inactive	–
CCc1ccccc1N(C)C(=O)C1CCCN(c2ncnc3onc(-c4ccc(F)cc4)c23)C1 (stereo not drawn)	inactive	–
Cc1nn2c(=O)cc(COC(=O)c3cccc(NC(=O)COc4ccccc4Cl)c3)nc2s1	6.31 µM (active)	–
O=C(Nc1nc2c(s1)CCCC2)c1ccccc1F	7.94 µM (active)	–
Cc1ccc(NC(=O)CN2C(=O)CC(C)Sc3ccccc32)c(C)c1 (stereo not drawn)	inactive	–
Cc1ccc(NC(=O)c2sc3nc(N)c(C#N)cc3c2N)cc1	–	9.07% [at 1.84 µM]
Cc1ccccc1NC(=O)c1c(NC(=O)c2ccccc2F)sc2c1CCC(C)C2 (stereo not drawn)	inactive	–
O=C(N/N=C/c1cccc([N+](=O)[O-])c1)C1CC(=O)N(c2ccc(Br)cc2)C1 (stereo not drawn)	inactive	–
Cc1ccc(NC(=O)C(=O)NCc2ccc(/C=N/NC(=O)c3c(C)nc4cc(C)ccn34)o2)cc1	inactive	–
CN(C(=O)c1c(Cl)cnn1C)C12CC3CC(CC(C3)C1)C2	–	17.1% [at 1.84 µM]
C=CCn1c(SCC(N)=O)nnc1-c1cc2c(s1)CCC(CC)C2 (stereo not drawn)	inactive	–
CCOC(=O)CSC1=Nc2ccccc2C2=NC(CCC(=O)NCc3ccc(F)cc3)C(=O)N12 (stereo not drawn)	inactive	–
Cc1c(NC(=O)Cc2ccccc2)cccc1-c1nc2cccnc2s1	inactive	–

SMILES	Potency	activity, negative = cell killing
CCC(CC)C(=O)N1CCc2cc(OC)c(OC)cc2C1COc1ccc(F)cc1 (stereo not drawn)	inactive	–
O=C1N(c2ccc(Cl)cc2)C(c2ccc(Cl)cc2)N2CCCN12 (stereo not drawn)	–	-0.885% [at 1.84 µM]
COc1ccc(NC(=O)CC2C(=O)OCC3CCCCN32)cc1Cl (stereo not drawn)	–	14% [at 1.84 µM]
Cn1c(=O)c(=O)n(C)c2cc(NC(=O)c3ccccc3Br)ccc21	inactive	–
CCc1nn(CCCC(=O)NCc2ccc(C)cc2)c(=O)c2cc3occc3n12	inactive	–
COc1ccc(-c2c3c(=O)n(C)c(=O)n(C)c3c3c(C)nc4ccccc4n23)cc1	inactive	–
Cc1ccc(C(=O)Nc2ccc3[nH]c(=O)c(=O)[nH]c3c2)cc1	inactive	–
Cc1nn(Cc2ccc(F)cc2)c(C)c1NC(=O)c1cc(CC(C)C)on1	inactive	–
CCOc1ccc(-c2nonc2NC(=O)c2oc3ccc(CC)cc3c2C)cc1	inactive	–
Cc1cccc(-n2c(=O)c3c(c4cc(C)ccc4n3C)n(CC(=O)Nc3ccccc3Cl)c2=O)c1	inactive	–
CC1CCc2noc(NC(=O)c3ccc([N+](=O)[O-])cc3)c2C1 (stereo not drawn)	inactive	–
O=S(=O)(NN=C1CCCCCCC1)c1ccc(Br)cc1	inactive	–
Cc1ccc2[nH]cc(CCCN3C(=O)c4ccccc4C3=O)c2c1	–	-0.898% [at 1.84 µM]
Cc1cc(C)c(NC(=O)c2oc3ccccc3c2COc2ccccc2)c(C)c1	inactive	–
O=C(NCCc1ccc(Cl)cc1)c1ccc2nc(CCc3ccccc3)oc2c1	inactive	–
COc1cc(Cl)c(C)cc1NC(=O)COC(=O)c1cc(SC)ccc1Cl	inactive	–
Fc1ccc(Nc2nc(SCc3ccccc3Cl)nc3ccccc23)cc1	inactive	–
N#Cc1c(-c2ccc(F)cc2)cc(C2CC2)nc1SCC(=O)c1cccs1	–	-5.05% [at 1.84 µM]
Cc1c(NC(=O)C(C)(C)C)cccc1-c1nc2ccccc2s1	15.8 µM (active)	–
CCOc1ccc(NC(=O)Cn2cc(C(=O)c3ccc(C)cc3)c(=O)c3cc4c(cc32)OCCO4)cc1	inactive	–
CCC1CCCCN1C(=S)Nc1ccc(SC(F)F)cc1 (stereo not drawn)	inactive	–
